Screening results as filed in PubChem.
This is one part of a sample in which hits are shown more often than they occur.
ST2 IL33 inh = IL1RL1 inhibition. Q01638. AID 1259354. actives 2.3% (n = 78,000). inhibition, % for hits at 17 µM. AlphaLISA ST2-Fc/biotin-IL-33 interaction, 1 h; in the data active means inhibition above about 30%
Target sequence (Q01638 whole entry, looked up): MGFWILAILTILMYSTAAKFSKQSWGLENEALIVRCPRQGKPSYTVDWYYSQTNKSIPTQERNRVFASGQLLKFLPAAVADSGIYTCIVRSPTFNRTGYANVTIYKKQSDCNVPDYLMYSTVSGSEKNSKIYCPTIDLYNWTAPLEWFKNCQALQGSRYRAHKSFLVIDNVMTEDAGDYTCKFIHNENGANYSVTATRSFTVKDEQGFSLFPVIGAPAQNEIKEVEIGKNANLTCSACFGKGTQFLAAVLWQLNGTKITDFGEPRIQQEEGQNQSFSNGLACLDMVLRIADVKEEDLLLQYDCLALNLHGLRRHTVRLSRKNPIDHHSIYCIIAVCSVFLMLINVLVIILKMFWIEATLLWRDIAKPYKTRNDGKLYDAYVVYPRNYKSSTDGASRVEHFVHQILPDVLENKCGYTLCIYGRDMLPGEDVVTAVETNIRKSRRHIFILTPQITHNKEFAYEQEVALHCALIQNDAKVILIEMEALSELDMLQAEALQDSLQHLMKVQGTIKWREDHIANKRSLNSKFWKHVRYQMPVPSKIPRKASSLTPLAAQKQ
Numbers stand for hits; i = inactive; ! = a repeat was not active.

SMILES	ST2 IL33 inh
Cn1ncc(C2CC(=O)Nc3cc(O)ccc32)c1C1CC1 (stereo not given)	i
CCCOc1ccc2oc(=O)c3c(c2c1)CCCN3C(=O)CN1CCCCCC1	i
Cc1cc(N(C)C)nc(Nc2ccc(NC(=O)c3ccc(C(F)(F)F)cc3)cc2)n1	i
Oc1oc(-c2ccc(Br)cc2)nc1C=Nc1nc2ccccc2s1	i
O=C(Nc1ccc(F)c(Cl)c1)c1c[nH]c(=O)n(-c2ccccc2)c1=O	i
N#C/C(=C/c1ccccc1Cl)c1nc(-c2ccccc2)cs1	65.0%
O=S(=O)(c1cccc2cccnc12)N1CCN(c2ccccc2Cl)CC1	i
COC1=C(C2(O)CCCc3c2no[n+]3[O-])CCc2c1no[n+]2[O-] (stereo not given)	i
O=C1C2C3C=CC(C3)C2C(=O)N1c1c(F)cccc1F (stereo not given)	i
CSc1ccccc1NC(=O)CSc1ccccn1	i
CCOc1ccc(CCNC(=O)c2cc3cccc(OC)c3oc2=O)cc1OCC	i
c1nc(-c2cc(NC3CCCC3)nc3[nH]ccc23)cc(N2CCOCC2)n1	30.0%
O=c1c2ccccc2c(-c2cccs2)nn1CCc1ccccc1	35%
CCSc1nc2c(c(=O)[nH]1)C(c1ccc(C(C)C)cc1)C1=C(CCCC1=O)N2 (stereo not given)	i
Nc1ccc(N2C(=O)c3ccccc3C2=O)c(Cl)c1	i
Cc1ccc(NS(=O)(=O)c2ccc(F)cc2)c(C)c1	i
O=C(O)c1cn(-c2ccc(F)cc2[N+](=O)[O-])c(=O)c2ccccc12	i
CCN1CCN(c2nc3c(c(=O)n(C)c(=O)n3C)n2CCSc2nc3ccccc3o2)CC1	i
O=C(NCCSc1ncn[nH]1)c1ccc(NC(=O)C2CCC2)cc1	i
CCC(=O)NC(N)=Nc1nc(C)c2cc(C)ccc2n1	i
CC(=O)Nc1nc(C)c(-c2csc(Nc3ccc(Br)cc3)n2)s1	i
COc1cccc(C2C(C(=O)Nc3ccc(C)cc3C)=C(C)Nc3nnnn32)c1 (stereo not given)	i
O=C(Nc1n[nH]c(C2CCCCC2)n1)N1CCCC(c2ccccc2)C1 (stereo not given)	i
COc1ccccc1-n1c(O)c(C=Nc2ccc(C)cc2)c2ccccc2c1=O	34.0%
Cc1ccc(C)c(NC(=O)c2cnc3scc(C)n3c2=O)c1	i
SMILES	ST2 IL33 inh
Cc1c(O)cc2oc(-c3ccc(O)c(O)c3)c(O)c(=O)c2c1O	i
O=C(O)c1cccnc1SC1CC(=O)N(c2ccc(N3CCOCC3)cc2)C1=O (stereo not given)	i
COc1cc(N/C=C(/C#N)c2nc(-c3ccc(F)cc3)cs2)c(OC)cc1Cl	i
COc1ccccc1/C=C/C1=NC(=C\c2ccc(Cl)c(Cl)c2)/C(=O)O1	i
COC(=O)C1(Cc2ccc(O)c(CC=C(C)C)c2)OC(=O)C(OC)=C1c1ccc(O)c(O)c1 (stereo not given)	i
CC1(C)CC(=O)C2=C(C1)Nc1ccccc1N(C(=O)Cc1ccc(Cl)cc1)C2c1cccnc1 (stereo not given)	40%
O=C(c1ccc(S(=O)(=O)N2CCCCC2)cc1)N1CCN=C1SCc1ccccc1	i
CC(=O)N1CCn2c3c(c4cc(C)ccc42)CCCC31 (stereo not given)	i
C=CCNC(=O)c1cc2c(=O)n3ccccc3nc2n(C(C)CC)c1=N (stereo not given)	i
COc1ccc(NC2CCCN(C3CCN(c4ccccc4C)CC3)C2)cc1OC (stereo not given)	34%
O=C(c1cccc(O)c1)N1N=C(c2ccc(Cl)cc2)CC1(O)C(F)(F)F (stereo not given)	i
O=c1ccn(-c2ccccc2)[nH]1	i
CC1(C)CC(=O)C2=C(C1)NC1=C(C(=O)CC(C)(C)C1)C2c1ccccc1	i
COc1ccc(-c2cc(C(F)(F)F)nc(NCc3cccs3)n2)cc1	i
O=C1CSC(c2ccccn2)N1c1ccc(Cl)cn1 (stereo not given)	i
CC1(C)CC(=O)C2=C(C1)Nc1ccccc1N(C(=O)Cc1ccc(Cl)cc1)C2c1ccco1 (stereo not given)	i
COc1ccc(NC2(C(=O)N3[C@@H]4CC[C@H]3CNC(=O)C4)CCCC2)cc1	i
CCCCC1(C)OC(=O)C(=Cc2ccc(OC)c(I)c2)C(=O)O1 (stereo not given)	i
CCCCC1(C)OC(=O)C(=Cc2ccc(N(CC)CC)cc2)C(=O)O1 (stereo not given)	33.0%
O=C(Nc1ccccc1[N+](=O)[O-])c1cccc(S(=O)(=O)N2CCc3ccccc3C2)c1	40.0%
CCC1(CC)OC(c2cccn2-c2ccc([N+](=O)[O-])cc2)Nc2ccccc21 (stereo not given)	54.0%
CCc1nccn1Cc1nc(-c2cc(C)c(OC)cc2C)oc1C	i
Cc1ccc(C)c(N2CCN(C(=O)CCS(=O)(=O)c3ccc4c(c3)CC(=O)N4C)CC2)c1	i
O=C1c2ccccc2NC(c2ccc(Br)cc2)N1Cc1ccccc1 (stereo not given)	i
CN1CCN(c2nc3c(c(=O)n(C)c(=O)n3C)n2Cc2c(Cl)cccc2Cl)CC1	i
SMILES	ST2 IL33 inh
O[C@@H]1C[C@@H](c2nc(-c3ccccc3)no2)N(Cc2c[nH]c3ccccc23)C1	38%
CCSC[C@H](N)C(=O)NCc1cnn2ccccc12	i
OCC1CCCCN1Cc1ccc2c(c1)CN(Cc1cccc3cccnc13)CCO2 (stereo not given)	i
Cc1ccc(C23C[C@@H]4C[C@@H](CC(O)(C4)C2)C3)cc1[N+](=O)[O-]	44%
CC(=O)N1CCC(C(=O)N[C@H]2CCN3C(=O)N(c4cccc(C(F)(F)F)c4)C(=O)[C@@H]3C2)CC1	i
O=C(Nc1ccc(-c2ccc([N+](=O)[O-])cc2)cc1)c1ccc(F)cc1	i
O=C(O)c1ccccc1SC1CC(=O)N(c2ccc(OC(F)F)cc2)C1=O (stereo not given)	i
CCN(CCc1nc2ccc(C)cc2[nH]1)C(=O)c1cccc(-n2cnnc2)c1	i
Cc1nn(C)c(C)c1C(C)NC(=O)C(=O)c1cccs1 (stereo not given)	i
OC1(c2ccc3ccccc3c2)CCN(Cc2ccccc2)C1 (stereo not given)	i
Cc1ccc(N2C(=O)CSC2c2ccccn2)cc1Cl (stereo not given)	i
O=C1OC(c2ccc(-c3ccccc3)cc2)=N/C1=C\c1ccccc1	i
O=C(Nc1nc2ccc(F)cc2s1)c1ccc(S(=O)(=O)N2CCc3ccccc3C2)cc1	i
CCCOc1ccc(C(O)=C2C(=O)C(=O)N(CCN3CCOCC3)C2c2cccnc2)cc1 (stereo not given)	i
CCOc1ccc(-c2nc3s/c(=C\c4ccc(Cl)cc4)c(=O)n3n2)cc1	i
COc1ccc(C(=O)Nc2c(-c3cccs3)nc3ccccn23)c(OC)c1	i
CCOCCCNC(=O)C1c2c(n(C)c3ccccc23)SCC(=O)N1c1ccc(F)cc1F (stereo not given)	i
CC1=C(/C=C/c2ccc(Cl)cc2Cl)C(=O)c2ccccc2C1=O	37%
Cc1cccc(N(CC(=O)Nc2ccccc2Cl)S(=O)(=O)c2ccccc2)c1C	i
COc1cc(C=Nc2c(-c3ccco3)nc3ccc(Cl)cn23)ccc1O	43.0%
CCN(CC)c1ccc(NC(=O)CSc2nc3nc(C)cc(C)c3c(=O)[nH]2)cc1	i
COc1cc(C(C)=O)ccc1OC(=O)COc1cc(C)ccc1C(C)C	i
CCOc1ccc(N2C(=O)/C(=C\c3ccccc3OC)N=C2c2ccc(OC)c(OC)c2)cc1	39%
COc1cc(CN2CCN(c3ccc([N+](=O)[O-])cc3)CC2)ccc1O	i
O=CNc1ncc(-c2nc3ccccc3[nH]2)s1	i
CC1=CC(=O)CC2C1(C)CCC(C)C2(C)CC/C(C)=C/C(=O)O (stereo not given)	i
COc1cc(/C=C2/SC(=Nc3ccccc3)NC2=O)cc(Cl)c1O	42%
CC(=O)N1/C(=C/c2ccncc2)C(=O)c2ccccc21	39%
COC(=O)c1ccc(C(=O)Nc2sc3c(c2C#N)CCCCC3)cc1	i
